Among all 320,000 compounds or so, about 7,600 (2.4%) were called active. Entries that show only a call come without a potency. Roughly 3% stayed inconclusive and do not appear here. Calls follow the shape of the dose curve; as a rule, active = well fitted activation curve with a large enough effect; inconclusive = small, poorly fitted or top-dose-only effect; inactive = no such curve, though single readings can be large or run the other way. The full list was thinned out, with actives kept by preference.
Potency is read from the fitted curve at half-maximal effect.

A short description of this assay: qHTS Assay for NPC1 Promoter Activators. Also: nearly all actives have a fitted effect of over 60% in size. To be noted: Huh7 NPC1 promoter luciferase reporter, 24 h; series mostly up to 9.22 µM. Summed up:
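Luciferase expression driven by the NPC1 promoter was measured in stably transfected Huh7 cells after a 24 h compound incubation, using a luciferase reagent and a luminescence read.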
A general note: qHTS replaces the single test concentration by a dilution series.
With `Clc1ccc(-c2cc(-c3ccccn3)on2)c(Cl)c1`, the Potency is 100 nM (active). With `Cc1ccnc(NC(=O)c2ccco2)n1`, the Potency result is “inactive”.

With `O=C(/C=C/c1ccco1)Nc1ccc(Oc2ccccc2)cc1`, the Potency is 3980 nM (active).

In the case of `COc1ccc(S(=O)(=O)N2CCOCC2)cc1NC(=O)Cc1c(F)cccc1Cl`, the Potency entry was “inactive”.

As to `CN(C)C(=O)COC(=O)c1cccc(S(=O)(=O)N2CC3(C)CC2CC(C)(C)C3)c1` (stereo not given), the Potency entry is “inactive”.

For the compound `Cc1ccc(-n2nc3ccc(NC(=O)/C=C/c4ccco4)cc3n2)cc1C`, the Potency result was “inactive”.

For `Cc1ccc(S(=O)(=O)N(C)CC(=O)NCC(c2ccc(F)cc2)N2CCOCC2)cc1` (stereo not given), the Potency entry is “inactive”. As to `COc1cc([N+](=O)[O-])ccc1NC(=O)COC(=O)CCOc1ccc(C)cc1`, the Potency entry is “inactive”.

Regarding `CNc1nc(SC)nc(N(C#N)CC(=O)OC)n1`, the Potency entry was “inactive”. As for `Cc1ccc(C(=O)Nc2ccc(NC(=O)c3cccs3)cc2)c(C)c1`, the entry is “inactive”; as for `Cc1cc(NC(=O)CSc2nnnn2-c2ccc(F)cc2)no1`, “inactive”. As to `CC12CCC(C(=O)N3CCN(c4ncccn4)CC3)(c3nc4ccccc4nc31)C2(C)C` (stereo not given), the Potency result is “inactive”.

For the compound `COc1ccccc1C(=O)Nc1ccc(OCC(=O)N2CCCCC2)cc1`, the Potency entry was “inactive”. In the case of `Nc1c(N(Cc2ccco2)C(=O)c2cccc(F)c2)c(=O)[nH]c(=O)n1Cc1ccccc1` it was “inactive”; in that of `O=C(OCC(=O)N1CCCCCC1)c1cnc(Cl)c(Cl)c1`, “inactive”.

In the case of `Cc1nc2cc(NC(=O)NCc3ccccc3)ccc2o1`, the Potency entry is “inactive”. Take `CC(=O)c1ccc(S(=O)(=O)N2CCN(C(=O)/C=C/c3ccc4ccccc4n3)CC2)cc1`: the Potency entry is “inactive”. In the case of `O=[N+]([O-])c1cc(S(=O)(=O)NCCc2ccccn2)ccc1Cl` it was “inactive”; in that of `CC(=O)NC(c1cccs1)c1cc(Br)c2cccnc2c1O` (stereo not given), “inactive”; in that of `Nn1c(SCC(=O)Nc2nccs2)nnc1-c1ccco1`, “inactive”. As for `CCCCN(C(=O)C1CCC1)c1c(N)n(Cc2ccccc2)c(=O)[nH]c1=O`, the entry is “inactive”; as for `CSc1ncccc1C(=O)Nc1nc2ccc(F)cc2s1`, 126 nM (active). `COCCN(Cc1ccccc1)C(=O)Cc1ccc(S(=O)(=O)N2CCOCC2)s1`: the Potency entry is “inactive”. `CN(CC(=O)Nc1ccc(Cl)c(C(F)(F)F)c1)C(=O)CCC(=O)c1ccccc1`: the Potency entry was “inactive”. As to `Cc1ccc(C)c(OCC(=O)NNC(=O)C2CCC2)c1`, the Potency result was “inactive”. Regarding `COc1ccccc1C(CNC(=O)c1ccc(C)c(S(=O)(=O)N2CCCCC2)c1)N(C)C` (stereo not given), the Potency result is “inactive”. Regarding `Cc1ccc(/C(N)=N/OC(=O)COc2ccc(Cl)c(C)c2)cc1`, the Potency entry was “inactive”. As for `CCCC(=O)N=c1sc2cccc(F)c2n1C`, the entry is “inactive”; as for `C=CCn1cc(-c2cccc(C(F)(F)F)c2)cc(C#N)c1=O`, “inactive”. As for `O=C(CCN1c2ccccc2Sc2ccccc21)Nc1ccccc1`, the Potency result was “inactive”. Consider `O=C(Cc1nc2ccccc2[nH]c1=O)c1ccc(Cl)cc1`, for which the Potency is 3160 nM (active). As for `O=C(OCc1cc(=O)n2ccsc2n1)C1(c2ccc(Cl)cc2)CC1`, the Potency result is “inactive”. For `NC(=O)c1ccsc1NC(=O)COC(=O)COc1ccc(C=O)cc1`, the Potency result is “inactive”. On to `CN(C)S(=O)(=O)c1ccc2oc(SCC(=O)Nc3ccccc3F)nc2c1`, for which the Potency is 3160 nM (active). As for `CCC(CC)c1nnc(NC(=O)/C=C/c2ccco2)s1`, the entry is “inactive”; as for `Cc1ccc(-c2noc(CN3CCN(Cc4ccccc4)CC3)n2)cc1`, “inactive”; as for `Cc1nonc1NC(=O)CSc1nc2ccccc2cc1C#N`, “inactive”. As to `CCN(C(=O)CSc1ncnc2c1cnn2-c1ccccc1)C1CCS(=O)(=O)C1` (stereo not given), the Potency entry is “inactive”. For the compound `CCN(CC)CCCNC(=S)N(CCO)Cc1cc2cc3c(cc2[nH]c1=O)OCO3`, the Potency result was “inactive”. Consider `CC(=O)c1ccc(S(=O)(=O)N2CCC(Oc3ccc(-n4cnnn4)cc3)CC2)cc1`, for which the Potency result was “inactive”. As for `CC(=O)c1sc(NC(=O)c2ccc(C)cc2)nc1C`, the figure is 1580 nM (active); as for `CC(=O)Nc1ccc(-c2nc3ccccc3o2)cc1`, 1120 nM (active); as for `CC1(C)C(c2cccs2)=[N+]([O-])C2(CCCCC2=O)N1O` (stereo not given), “inactive”. In the case of `Cc1ccc(-c2noc(CC(c3ccccc3)c3ccccc3)n2)cc1` it was “inactive”.

Regarding `CC(C)Cn1c(N)c(C(=O)COC(=O)C2CCCN2C(=O)c2cccs2)c(=O)n(C)c1=O` (stereo not given), the Potency result was “inactive”. Consider `Cc1cc(C(=O)NNC(=S)Nc2ccccc2C)cs1`, for which the Potency was 3160 nM (active). For the compound `CCOC(=O)C1CCN(S(=O)(=O)c2ccc3c(c2)N(C(C)=O)CCO3)CC1`, the Potency entry is “inactive”. For the compound `Cc1ccccc1OCC(=O)Nc1ccc(S(=O)(=O)N2CCOCC2)cc1`, the Potency result was “inactive”. In the case of `O=C(CSc1n[nH]c(-c2cccs2)n1)N1CCCCC1` it was “inactive”. Regarding `Cc1ccccc1-n1c(C)cc(/C=C2\NC(=O)NC2=O)c1C`, the Potency is 3550 nM (active). On to `O=C(CNC(=O)c1ccc2ccccc2c1)Nc1ncccc1O`, for which the Potency result is “inactive”.

Turning to `O=C(Nc1nc2ccc([N+](=O)[O-])cc2s1)c1ccncc1`, the Potency is 1410 nM (active).

With `Cc1ccc2nc(-c3ccc(Br)cc3)cn2c1`, the Potency is 398 nM (active). Take `CC(=O)Oc1cccc(C(=O)Nc2ccccc2NC(=O)c2cccc(OC(C)=O)c2)c1`: the Potency entry is “inactive”. For the compound `O=C(NCCc1ccc(F)cc1)c1ccc2nccnc2c1`, the Potency was 1780 nM (active). For `CC[C@@H]1Cc2cc(O)ccc2C2=C1c1ccc(O)cc1C[C@H]2CC`, the Potency result was “inactive”.

Consider `CCn1ccnc1CN(C)C(=O)c1cc(COc2ccc(-n3cncn3)cc2)on1`, for which the Potency result was “inactive”. As for `COc1ccc(/C=N/NC(=O)c2ccc3c(c2)OCCO3)c(OC)c1`, the entry is “inactive”.

Consider `Cc1ccccc1OCC(=O)Nc1ccc(N2CCN(C(=O)C(C)C)CC2)c(Cl)c1`, for which the Potency result was “inactive”. As to `O=C(NCc1ccncc1)c1cccc(NS(=O)(=O)c2ccc(F)c(F)c2)c1`, the Potency result is “inactive”. As for `CC(NC(=O)COC(=O)c1ccc2c(c1)OCO2)c1ccccc1` (stereo not given), the entry is “inactive”; as for `CC(=O)Nc1ccc(-c2csc(NC=C3C(=O)OC(C)(C)OC3=O)n2)cc1`, “inactive”; as for `CC(=O)Nc1ccc(NC(=O)CSc2nnnn2C2CCCCC2)cc1`, “inactive”.

Take `Cc1nn2cc(-c3ccc(Cl)cc3)cnc2c1Br`: the Potency was 2240 nM (active). In the case of `Cc1cccc(OCC(=O)NCC(=O)N/N=C/c2ccc(N(C)C)cc2)c1`, the Potency entry is “inactive”.

Turning to `CC(C)(C)OC(=O)NCCCCCNC(=O)c1[nH]cnc1C(=O)Nc1nccs1`, the Potency entry is “inactive”. `O=C(Nc1ccccc1Cl)c1ccc2nsnc2c1`: the Potency is 2240 nM (active). Regarding `Cc1ccccc1NC(=S)NNC(=O)c1cccc(Br)c1`, the Potency entry was “inactive”. For `Cc1ccc(-c2nc3ccccc3[nH]2)cc1N`, the Potency is 1580 nM (active). For `Cc1ccc(C)c(NC(=S)NNC(=O)c2csc(C)c2)c1`, the Potency entry is “inactive”. In the case of `CC1CCCC(NC(=O)c2cc(-c3ccncc3)nc3ccccc23)C1C` (stereo not given) it was “inactive”; in that of `O=C(O)Cc1sc(-c2ccccc2)nc1-c1cccs1`, “inactive”.

With `CC(=O)NS(=O)(=O)c1ccc(NC(=O)C2C3C=CC(C3)C2C(=O)O)cc1` (stereo not given), the Potency entry was “inactive”. As for `O=C1C=C(c2cccc(Cl)c2)C[C@@H](c2ccc(F)cc2)C1`, the entry is “inactive”; as for `CCCCCCOC(=O)NCC(O)c1ccccc1` (stereo not given), 3980 nM (active); as for `CC(C)n1c(COc2ccccc2)nc2ccccc21`, “inactive”.

For the compound `CCOc1ccc(NC(=O)N(CCC(C)C)C(C)c2ccco2)cc1` (stereo not given), the Potency entry was “inactive”. With `Cc1cnc(NC(=O)c2ccccn2)s1`, the Potency was 447 nM (active). `Oc1ccc(N=Cc2sc3ccccc3c2Cl)cc1`: the Potency entry is “inactive”. `CCN(CC(=O)Nc1ccc(NC(C)=O)cc1)C(=O)CSC(=S)N1CCCC1`: the Potency entry is “inactive”. Take `Cc1ccc(NC(=O)CN(C)C(=O)c2cccc(S(=O)(=O)N3CCCC3)c2)cc1`: the Potency result was “inactive”.

For `O=C(Nc1ccc(F)cc1)c1cc2c(s1)CCCC2`, the Potency is 2240 nM (active). Turning to `CCOc1ccc(C(=O)NCC(=O)N2CCN(c3ccc(C(F)(F)F)cn3)CC2)cc1`, the Potency entry is “inactive”. Turning to `O=S(=O)(Nc1cc(Cl)ccc1N1CCOCC1)c1ccccc1Cl`, the Potency entry is “inactive”. `O=C(Nc1ccccc1-c1nc2ccccc2[nH]c1=O)c1cccs1`: the Potency result was “inactive”.

For `O=C(Nc1ccncc1)c1ccc([N+](=O)[O-])cc1Cl`, the Potency result is “inactive”. As for `COCCN1C(=O)C(=O)/C(=C(/O)c2ccc(S(=O)(=O)N3CCCCC3)cc2)C1c1ccc(OC)c(OC)c1` (stereo not given), the entry is “inactive”.

Turning to `Brc1ccccc1C1Nc2cccc3cccc(c23)N1`, the Potency result was “inactive”. As to `CCc1ccccc1OCC(=O)Nc1ccc(C)c(S(=O)(=O)N2CCCCCC2)c1`, the Potency entry was “inactive”. As to `CCC(=O)N(CCc1ccccc1)Cc1cc2cc(C)ccc2[nH]c1=O`, the Potency entry is “inactive”. `NC(=O)c1c(NC(=O)c2ccccc2)sc2c1CCCC2`: the Potency was 3980 nM (active). For the compound `CC(C)n1c(=O)[nH]c2cc(C(=O)Nc3ccccc3)ccc21`, the Potency result was “inactive”. For `O=C(Nc1cccc(NC(=O)c2ccco2)c1)c1cnccn1`, the Potency result was “inactive”.

In the case of `COc1ccc(C(=O)OCC(=O)c2cc(C)n(CC3CCCO3)c2C)cc1[N+](=O)[O-]` (stereo not given), the Potency result was “inactive”.

For `COc1ccc(-c2cc(C(=O)NCCCN3CCCC3=O)c3ccccc3n2)cc1OC`, the Potency result is “inactive”. Take `COc1cc2c(cc1OC)/C(=C/C(=O)c1ccc(NC(C)=O)cc1)NCC2`: the Potency result was “inactive”. `COc1ccc(C(=O)Nc2ccccc2C(=O)N/N=C/c2ccc(O)c(OC)c2)cc1`: the Potency result was “inactive”.

Consider `Cn1c(-c2ccc(C(F)(F)F)cc2)cc2onc(-c3ccccc3)c2c1=O`, for which the Potency is 398 nM (active). Take `CN(CCC1CCOCC1)Cc1cn[nH]c1-c1ccc(-c2ccccc2)cc1`: the Potency entry was “inactive”. In the case of `Cc1ccnc(-n2sc3ccccc3c2=O)n1` it was “inactive”. Regarding `Cc1cccc(NC(=O)c2ccccc2NC(=O)C(C)(C)C)n1`, the Potency entry was “inactive”. `CCc1c(C)nc2cc(C)[nH]n2c1=O`: the Potency entry was “inactive”. With `Cc1ccc(NC(=O)CCNC(=O)c2ccc([N+](=O)[O-])cc2)cc1S(=O)(=O)N1CCOCC1`, the Potency result is “inactive”. In the case of `CCc1ccc(NC2Nc3cc(C)nn3S2)cc1` (stereo not given) it was 2820 nM (active). On to `CCOC(=O)N1CCN(C(=O)COC(=O)c2cccc(S(C)(=O)=O)c2)CC1`, for which the Potency entry is “inactive”. Turning to `CC(C)Nc1nnc(SCC(=O)c2c[nH]c3ccccc23)s1`, the Potency result is “inactive”.

Take `CC(C)(C)OC(=O)N[C@H](C(=O)OC(C)(C)C)c1ccc(Br)cc1`: the Potency result is “inactive”. Turning to `Cc1ccn(-c2cccc(-n3ccc(C)n3)n2)n1`, the Potency is 3160 nM (active).

Consider `COC(=O)c1cc(NC(=O)C2C3C=CC(C3)C2C(=O)O)cc(C(=O)OC)c1` (stereo not given), for which the Potency entry is “inactive”. As for `Cc1ncc(CC(=O)n2cc(C(=O)c3cc(Cl)ccc3O)cn2)s1`, the entry is “inactive”.

The values are drawn from PubChem BioAssay AID485313 (National Center for Advancing Translational Sciences (NCATS), 2010).
